# Results published in PubChem BioAssay (NCATS).
# Records with an inconclusive call do not appear. A number with no mark means an inactive call. Calls of active or inactive are those of the source. Calls come from the whole dose curve; as a rule, active = well fitted inhibition curve with a large enough effect; inconclusive = small, poorly fitted or top-dose-only effect; inactive = flat fitted curve, though single readings scatter.
# Test: qHTS for Inhibitors of Plasmodium falciparum (HB3) proliferation (AID 504318); note: nearly all actives have a fitted effect of over 60% in size;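 for activity change, negative = inhibition: 0% = DMSO vehicle and -100% = artemisinin control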
# Conditions: P. falciparum HB3 in erythrocytes, SYBR Green DNA, 72 h; series mostly up to 7.21 µM; activity change, negative = inhibition: at the top concentration
# Excerpt: Plasmodium falciparum is a virulent malarial parasite that kills 1-2 million people worldwide each year. Malaria not only inflicts tremendous suffering and morbidity on the human population, but has dramatically influenced the course of civilization with profound sociological and economic implications (Shah, S. 2010). Transmitted by mosquitoes, the sporozoite form of the parasite enters the blood stream to infect hepatocytes, where they become merozoites that infect red blood cells (erythrocytes). Within erythrocytes, merozoites begin a […] cycle of growth and division, after which the parasite is released to infect new red blood cells. Gametocytes, which form within erythrocytes as well, circulate in the bloodstream and are ingested by the mosquito, thereby completing the life cycle (see CDC website). To profile malarial lines for differential chemical responses and to identify inhibitors of malarial growth, an assay that measures P. falciparum growth and replication within erythrocytes was employed. This assay uses a DNA binding fluorescent dye (SYBR Green) to detect parasite DNA following cell lysis. Because mature erythrocytes lack DNA, only Plasmodium-derived DNA is detected. The P. falciparum line cp250, derived from a malarial isolate from Cambodia, (Mu, J., et al. 2010) was added to the panel of lines, Dd2, HB3, 7G8 and GB4 in this study. Laboratory of Assay Development and Screening Technology [ADST] and NIH Chemical Genomics Center [NCGC] Boston University, Chemistry Department, Center for Chemical Methodology and Library Development [CMLD-BU] NIH National Institute of Allergy and Infectious Diseases [NIAID]
# ADST Assay Protocol Summary: The 1536-well SYBR Green viability assay was based on the method of Bennett et al (2004) and described previously in 1536-well format (Yuan J., et al. 2009). For screening 3 ul culture medium was dispensed into 1536 well black clear bottom plates (Aurora Biotechnologies) using a Multidrop Combi (Thermo Fisher Scientific Inc.), 23 nL compounds in DMSO were added by a pin transfer (Cleveland, P.H. and Koutz, P.J, 2005) using a pin tool-based delivery system (Kalypsys), and 5 ul of erythrocytes infected with P. falciparum one of five lines (cp250, Dd2, HB3, 7G8 or GB4, 0.3% parasitemia, 2.5% hematocrit final concentration) were added. The plates were incubated at 37C in a humidified incubator in 5% CO2 for 72 h, and 2 ul lysis buffer (20 mM Tris HCl, 10 mM EDTA, 0.16% saponin, 1.6% triton X, 10X SYBR Green I (supplied as 10,000X final concentration by Invitrogen) was added to each well. The plates were mixed for 25 sec with gentle shaking and incubated overnight at room temperature in the dark. The following morning, fluorescence intensity at 485(14) nm excitation and 535(25) nm emission wavelengths was measured on an EnVision (Perkin Elmer) plate reader. Plate reads were normalized relative to the control inhibitor (0.29 uM artemisinin) and vehicle (DMSO) wells present on each plate and then corrected by an algorithm using vehicle-only control plates at the beginning and end of the compound plate stack. References Shah, S. (2010). The Fever: how malaria has ruled humankind for 500,000 years. New York, Sarah Crichton Books. CDC web site, http://www.cdc.gov/malaria/about/biology/index.html Mu, J., Myers, R.A., Jiang, H., Liu, S., Ricklefs, S., Waisberg, M., Chotivanich, K., Wilairatana, P., Krudsood, S., White, N.J., et Plasmodium falciparum genome-wide scans for positive selection, recombination hot spots and resistance to antimalarial drugs Nature Genetics 2010, 42, pp 268-271 Bennett TN, Paguio, M., Gligorijevic, B., Seudieu, C., Kosar, A. D., Davidson, E., and Roepe, P. D. Novel, rapid, and inexpensive cell-based quantification of antimalarial drug efficacy Antimicrobial Agents Chemother. 2004, 48(5): pp 1807-10 Yuan J, Johnson RL, Huang RL, Wichterman J, Jiang HY, Hayton K, Fidock DA, Wellems TE, Inglese J, Austin CP, Su XZ. […]
# Potency is the fitted concentration of half-maximal effect.
Compound,"activity change, negative = inhibition",Potency
CCOC(=O)CN1C(=O)N[C@@H](c2cccc(C(F)(F)F)c2)C(C(C)=O)=C1C,-2.2%,–
COC(=O)N1C2=C(c3ccccc3[C@@H]1CC(=O)Nc1ccc3ccc4cccc5ccc1c3c45)[C@@H]1C(=O)N(c3ccccc3)C(=O)[C@@H]1[C@H](C)C2,–,2.13 µM (active)
C[C@@H]1C[C@](C)(C(=O)c2ccc3ccccc3c2)C=C1c1ccc2ccccc2c1,-3.81%,–
COC(=O)C1=C(C(=O)OC)[C@@H]2Nc3ccccc3[C@@]23C[C@@H](C(=O)OC)N(S(=O)(=O)c2cccs2)C3=N1,-3.66%,–
C[C@H]1Cc2c(-c3ccccc3)nc3c(c2CO1)CN(C(=O)NCCc1c[nH]c2ccccc12)CC3,-9.75%,–
CCCCC1=CC2=CC(=O)C(C)(OC(=O)CC)C(=O)C2=CN1c1ccc(OC)cc1 (stereo not given),-0.823%,–
CC1COc2ccccc2C1=O (stereo not given),–,1.9 µM (active)
CCCCC1=CC2=CC(=O)C(C)(OC(=O)CC)C(=O)C2=CN1Cc1ccccc1 (stereo not given),-6.68%,–
COC(=O)N1C2CC(=O)O[C@@H]3c4cc5c(cc4[C@]1(C)[C@@]3(Br)c1ccccc12)OCO5,–,1.9 µM (active)
COc1cccc([C@@H]2Oc3ccc(Br)cc3[C@H](O)[C@@H]2O)c1,5.68%,–
COC(=O)C1=C(C(=O)OC)[C@@H]2N(Cc3ccccc3)c3ccccc3[C@@]23C[C@@H](C(=O)OC)N(C(=O)COCc2ccccc2)C3=N1,-2.98%,–
C=C(C(C)=O)C(O)c1ccc2ccccc2c1 (stereo not given),6.51%,–
COC(=O)N1C(C)=Cc2ccccc2C1C/C(C)=C/C(C)=O (stereo not given),-3.16%,–
COC(=O)C1=C(C(=O)OC)[C@@H]2Nc3ccccc3[C@@]23C[C@@H](C(=O)OC)N(C(=O)c2ccc(Br)cc2)C3=N1,-5.96%,–
C=CCN1c2ccccc2[C@]23C[C@@H](C(=O)OC)N(S(=O)(=O)CCCC)C2=NC(C(=O)OC)=C(C(=O)OC)[C@H]13,-7.29%,–
COC(=O)C1=C(C(=O)OC)[C@@H]2N(C)c3ccc(OC)cc3[C@@]23C[C@@H](C(=O)OC)N(S(=O)(=O)c2ccc(OC)cc2)C3=N1,-9.81%,–
C=CCN1C=C2C(=O)C(C)(OC(=O)c3cccs3)C(=O)C=C2C=C1CCCC(=O)OC (stereo not given),-2.71%,–
C=CCN1c2ccccc2[C@]23C[C@@H](C(=O)OC)N(C(=O)C4CCC4)C2=NC(C(=O)OC)=C(C(=O)OC)[C@H]13,-4.07%,–
CCOC(=O)CN1C(=O)N[C@@H](CCc2ccccc2)C(C(=O)OC)=C1C,-4.43%,–
CCN1C(=O)N[C@@H](c2cccc(F)c2)C(C(C)=O)=C1C,3.06%,–

Compound,"activity change, negative = inhibition",Potency
COc1ccc([C@]23Cc4cc(OC)c(OC)cc4[C@H](O2)c2c(c4ccccc4oc2=O)O3)cc1,-8.92%,–
COC(=O)C(C(=O)OC)C1c2ccccc2C=C(C)N1C(=O)OC (stereo not given),-1.85%,–
CCN(CC)CCCN1C=C2C(=O)C(C)(OC(=O)c3cccs3)C(=O)C=C2C=C1CCCC(=O)OC (stereo not given),-14.1%,–
COC(=O)C1=C(C(=O)OC)[C@@H]2N(C)c3ccc(OC)cc3[C@@]23C[C@@H](C(=O)OC)N(C(C)=O)C3=N1,-1.57%,–
CCN(CC)CCCN1C=C2C(=O)C(C)(OC(=O)CCc3ccccc3)C(=O)C=C2C=C1c1ccc(C#N)cc1 (stereo not given),0.825%,–
C=CCN1c2ccccc2[C@]23C[C@@H](C(=O)OC)N(S(=O)(=O)c4c(C)noc4C)C2=NC(C(=O)OC)=C(C(=O)OC)[C@H]13,-1.28%,–
CCN1C(=O)N[C@@H](c2cccs2)C(C(C)=O)=C1C,0.965%,–
CC1(OC(=O)CCc2ccccc2)C(=O)C=C2C=C(c3ccc(C#N)cc3)N(c3ccccc3)C=C2C1=O (stereo not given),-2.09%,–
COCOc1ccc(OC)cc1C(=O)C=Cc1ccc(OC)c(Br)c1,–,1.69 µM (active)
CCCNC(=O)N1C2=NC(C(=O)OC)=C(C(=O)OC)[C@@H]3Nc4ccccc4[C@]23C[C@H]1C(=O)OC,0.327%,–
C=CCOC(=O)C(C(C)=O)[C@@H](NC(=O)OC)c1cccc(C(F)(F)F)c1 (stereo not given in full),-6.72%,–
CC1(C)O[C@@H]2[C@@H](O1)C(c1ccccc1)(c1ccccc1)OP(=O)(O)OC2(c1ccccc1)c1ccccc1,4.61%,–
COc1cc2c(cc1OC)[C@@H]1O[C@](CCCCN3C(=O)c4ccccc4C3=O)(C2)Oc2cc(C)n(-c3ccccc3)c(=O)c21,–,1.2 µM (active)
C=CCN1c2ccccc2[C@]23C[C@@H](C(=O)OC)N(S(=O)(=O)c4cccs4)C2=NC(C(=O)OC)=C(C(=O)OC)[C@H]13,-6.07%,–
COCC(=O)N1CCc2nc(COc3ccccc3)c3c(c2C1)CO[C@@H](C)C3,5.06%,–
CCOC(=O)CN1C(=O)N[C@@H](c2cccc(C(F)(F)F)c2)C(C(=O)OC)=C1C,2.34%,–
COC(=O)[C@@H]1[C@@H](C)N(CCc2cc(OC)c(OC)c(OC)c2)C(=O)N[C@H]1c1ccccc1,-5.65%,–
C[C@H]1Cc2c(COc3ccccc3)nc3c(c2CO1)CN(S(=O)(=O)c1ccc(Cl)c2nonc12)CC3,-4.98%,–
COC(=O)C1=C(C(=O)OC)[C@@H]2N(C)c3ccccc3[C@@]23C[C@@H](CO)N(C(=O)c2cc(C)oc2C)C3=N1,-8.51%,–
CC1(OC(=O)C2CCCC2)C(=O)C=C2C=C(c3ccsc3)N(c3ccccc3)C=C2C1=O (stereo not given),-2.07%,–
